High-throughput results (PubChem BioAssay)
A selection: hits, their analogues and other compounds. The true share with any hit is near 3.4%.
MITF primary = human MITF inhibition, primary screen | O75030 | inhibition, % at 2.6 µM | AlphaScreen MITF homodimerization, bead proximity signal | 650,000 tested, 0.91% active; in the data active = inhibition above about 50%;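 note: 0% = vehicle wells with protein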
GPR151 ag = activators of human GPR151; Q8TDV0; PathHunter beta-arrestin GPR151 cells, luminescence; activation, % at 11.2 µM; 650,000 tested, 1% active; in the data active = activation above about 4.9%;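 note: 0% = median of compound wells and 100% = cells with positive control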
FBW7 act = human FBW7 E3 ligase activation, primary screen; Q969H0; normalized activity (activation), % at 26.1 µM; AID 1259310; 650,000 tested, 0.13% active; AlphaScreen FBW7–phospho-cyclin E peptide binding, activator screen; in the data active = normalized activity above about 1.9%;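 note: purified mutant Fbw7 with reduced substrate affinity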
Target sequence (Q969H0 whole entry, looked up): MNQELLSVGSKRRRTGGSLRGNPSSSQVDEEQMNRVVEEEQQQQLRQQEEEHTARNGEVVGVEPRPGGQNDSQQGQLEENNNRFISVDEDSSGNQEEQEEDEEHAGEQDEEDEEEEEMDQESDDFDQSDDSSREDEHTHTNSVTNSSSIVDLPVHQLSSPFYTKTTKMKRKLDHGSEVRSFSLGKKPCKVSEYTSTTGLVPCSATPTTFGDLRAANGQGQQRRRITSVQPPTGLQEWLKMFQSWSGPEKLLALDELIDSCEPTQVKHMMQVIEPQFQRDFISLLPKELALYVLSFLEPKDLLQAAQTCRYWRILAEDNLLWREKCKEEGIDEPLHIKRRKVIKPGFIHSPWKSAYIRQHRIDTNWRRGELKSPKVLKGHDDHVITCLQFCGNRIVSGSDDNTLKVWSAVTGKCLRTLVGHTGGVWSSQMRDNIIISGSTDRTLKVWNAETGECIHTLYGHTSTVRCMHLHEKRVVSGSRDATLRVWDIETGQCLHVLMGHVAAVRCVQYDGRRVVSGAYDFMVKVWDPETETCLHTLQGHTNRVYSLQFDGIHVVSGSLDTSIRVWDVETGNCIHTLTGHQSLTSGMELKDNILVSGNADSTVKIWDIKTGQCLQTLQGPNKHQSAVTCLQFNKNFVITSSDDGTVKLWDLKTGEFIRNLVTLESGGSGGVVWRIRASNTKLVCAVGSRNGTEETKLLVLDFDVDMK
TEAD-YAP inh = TEAD-YAP interaction inhibition. AID 1259422. 640,000 tested, 1.4% active. HEK-TIYL cells, TEAD-Gal4/YAP UAS-luciferase luminescence. inhibition, % at 9.12 µM; in the data active = inhibition above about 32%;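 note: 0% = median of test compound wells and 100% = reference inhibitor wells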
* = called active by the depositor; . = not tested or not shown.

SMILES	MITF primary	GPR151 ag	FBW7 act	TEAD-YAP inh
COc1ccc2nc(NCCNC(=O)c3cc(OC)c(OC)c(OC)c3)c(C#N)cc2c1	15	-1	1	-1
Cc1ccc(C(=O)Nc2ccc3c(c2)OCO3)cc1	8	-5	0	44*
CC(C)C(=O)NC(c1ccccc1)c1ccc2cccnc2c1O (configuration not stated)	28	-1	-1	90*
CC(=O)c1cccc(NC(=O)CCS(=O)(=O)c2ccc(F)cc2)c1	9	1	0	-73
CC(NC(=O)c1ccc(F)cc1)c1ccc2c(c1)OCCO2 (configuration not stated)	5	0	0	-1
O=C1NC2(CCN(Cc3ccc(Cl)cc3)CC2)C(=O)N1CCc1ccccc1	20	0	1	10
CCn1c(-c2ccc(OC)cc2)csc1=Nc1ccc(NC(C)=O)cc1	1	3	0	65*
O=C(Cn1cncn1)N/N=C/c1ccc(Br)cc1	2	3	0	-3
COc1ccccc1NC(=O)c1sc2cc(C)ccc2c1Cl	9	-1	1	-10
Oc1ccc(-c2nc(-c3ccc(-c4ccccc4)cc3)c(-c3ccc(-c4ccccc4)cc3)[nH]2)cc1	11	-1	0	9
NS(=O)(=O)c1ccc(CNc2ccc3ncc(-c4cccc(Cl)c4)n3n2)cc1	16	0	0	-16
COc1cc(Nc2nccn3c(-c4ccc(F)cc4)cnc23)cc(OC)c1OC	3	0	0	51*
O=C(CSc1ncn[nH]1)Nc1ccc(-c2nc3ccccc3s2)cc1	17	4	1	53*
CCCOc1ccc(C2C(=O)N(C3CCC(C)CC3)CC(=O)N2C2CCCC2)cc1OC (configuration not stated)	-1	1	0	-10
COc1ccc(N2CC(O)(c3ccccc3)[N+]3=C2CCCC3)cc1 (configuration not stated)	-1	1	0	-6
CC(C)n1c(Nc2ccccn2)nc2c(Nc3ccc(Oc4ccccc4)cc3)ncnc21	1	1	0	56*
Cc1cc(C=C2C(=O)NC(=O)NC2=O)c(C)n1-c1ccc(C(=O)O)c(Cl)c1	54*	0	0	6
Cc1c(C(=O)N/N=C/c2ccc(O)cc2O)nnn1-c1nonc1N	33	2	-1	75*
Cc1c(Cl)cccc1NC(=O)CSC1=C(C#N)C(c2ccco2)C2=C(CCCC2=O)N1 (configuration not stated)	49	1	0	38*
COc1ccc(N2C(=O)CSC2c2cccc([N+](=O)[O-])c2)c(OC)c1 (configuration not stated)	-4	-1	0	46*
O=C(CN1CCN(Cc2ccccc2)CC1)Nc1ccccc1	1	3	1	-5
O=C(NCC1CCCO1)C(=O)NCC(c1ccco1)S(=O)(=O)c1ccccc1 (configuration not stated)	7	1	0	-4
COc1ccc(C2(C(=O)NC(C)c3nc(-c4ccncc4)n[nH]3)CC2)cc1 (configuration not stated)	-4	0	0	64*
O=C(Nc1nc2c(s1)CN(Cc1ccccc1)CC2)c1ccc2ccccc2c1	5	4	0	33*
CCc1ccc2c(c1)c(=O)nc1n2CC(O)=C1c1nc2ccccc2s1	-3	1	0	-3
SMILES	MITF primary	GPR151 ag	FBW7 act	TEAD-YAP inh
COc1ccc(N2C(=O)NC3CC2(C)Oc2ccc(Cl)cc23)cc1OC (configuration not stated)	-1	1	2.2*	6
CC(=O)c1c(C)oc2c1cc(NS(=O)(=O)c1ccc(Br)cc1)c1ccccc12	24	-2	1	47*
CN1C(=O)/C(=C/c2cc(Br)ccc2O)NC1=S	-28	1	0	80*
O=C(O)c1cccc2c1NC(c1ccc(Br)cc1)C1CC=CC21 (configuration not stated)	27	1	0	2
CC(=O)C(C)(C)NCC(=O)c1ccccc1	5	2	0	0
N#CCc1ccc(NC(=O)COc2ccccc2Cl)cc1	-10	0	0	-14
O=C(COc1ccc(Cl)cc1Cl)Nc1cccc(O)c1	15	-1	0	71*
COc1cc(/C=C2\Oc3c(ccc(O)c3CN3CCCC3)C2=O)cc(OC)c1OC	-1	1	0	32*
CCCCC(=O)Nc1sc2c(c1C#N)CCN(C(C)=O)C2	7	0	0	43*
COc1ccc(NC(=O)c2cc(-c3ccccc3)nc3ccccc23)c(OC)c1	-7	0	0	8
CC(=O)N(Cc1ccc(F)cc1)C1=C(NCc2ccccc2)C(=O)c2ccccc2C1=O	4	-3	0	59*
